According to the supplement of paper PMC8728848:
About 410 targets per protein were measured; listed, in parts, are those with the strongest signals and a random draw of the rest.

How the values were obtained:
Test in all cases: glycan array binding signal (z-score within array); higher = stronger binding
Details in all cases: glycan notation: IUPAC condensed, linker removed
GlcNAc(b1-3)Gal(b1-4)Glc = molecular target: GlcNAc(b1-3)Gal(b1-4)Glc
Outline: (§1)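 Glycan array data were curated from 3228 arrays in the Consortium for Functional Glycomics database and kept only where the protein sequence was available. Glycan names were converted to IUPAC-condensed notation, and columns mapping to the same glycan were averaged. The binding signal is a within-array Z-score, averaged across arrays of the same protein sequence at different concentrations or buffers and across linkers. Negative Z-scores can be read as non-binding.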

[1] = molecular target: GlcNAc(b1-3)Gal(b1-4)GlcNAc(b1-2)Man(a1-3)[GlcNAc(b1-3)Gal(b1-4)GlcNAc(b1-2)Man(a1-6)]Man(b1-4)GlcNAc(b1-4)[Fuc(a1-6)]GlcNAc
Outline: as §1

[2] = molecular target: GlcNAc(b1-3)Gal(b1-4)GlcNAc(b1-3)Gal(b1-4)GlcNAc
Outline: as §1

[3] = molecular target: GlcNAc(b1-3)Gal(b1-4)GlcNAc(b1-3)Gal(b1-4)GlcNAc(b1-2)Man(a1-3)[GlcNAc(b1-3)Gal(b1-4)GlcNAc(b1-3)Gal(b1-4)GlcNAc(b1-2)Man(a1-6)]Man(b1-4)GlcNAc(b1-4)GlcNAc
Outline: as §1

[4] = molecular target: GlcNAc(b1-3)Gal(b1-4)GlcNAc(b1-3)Gal(b1-4)GlcNAc(b1-2)Man(a1-3)[GlcNAc(b1-3)Gal(b1-4)GlcNAc(b1-3)Gal(b1-4)GlcNAc(b1-2)Man(a1-6)]Man(b1-4)GlcNAc(b1-4)[Fuc(a1-6)]GlcNAc
Outline: as §1

[5] = molecular target: GlcNAc(b1-3)Gal(b1-4)GlcNAc(b1-3)Gal(b1-4)GlcNAc(b1-2)[GlcNAc(b1-3)Gal(b1-4)GlcNAc(b1-3)Gal(b1-4)GlcNAc(b1-6)]Man(a1-6)[GlcNAc(b1-3)Gal(b1-4)GlcNAc(b1-3)Gal(b1-4)GlcNAc(b1-2)Man(a1-3)]Man(b1-4)GlcNAc(b1-4)[Fuc(a1-6)]GlcNAc
Outline: as §1

[6] = molecular target: GlcNAc(b1-3)Gal(b1-4)GlcNAc(b1-3)Gal(b1-4)GlcNAc(b1-3)Gal(b1-4)GlcNAc(b1-2)Man(a1-3)[GlcNAc(b1-3)Gal(b1-4)GlcNAc(b1-3)Gal(b1-4)GlcNAc(b1-3)Gal(b1-4)GlcNAc(b1-2)Man(a1-6)]Man(b1-4)GlcNAc(b1-4)GlcNAc
Outline: as §1

[7] = molecular target: GlcNAc(b1-3)Gal(b1-4)GlcNAc(b1-3)Gal(b1-4)GlcNAc(b1-3)Gal(b1-4)GlcNAc(b1-2)Man(a1-3)[GlcNAc(b1-3)Gal(b1-4)GlcNAc(b1-3)Gal(b1-4)GlcNAc(b1-3)Gal(b1-4)GlcNAc(b1-2)Man(a1-6)]Man(b1-4)GlcNAc(b1-4)[Fuc(a1-6)]GlcNAc
Outline: as §1

[8] = molecular target: GlcNAc(b1-3)Gal(b1-4)GlcNAc(b1-3)Gal(b1-4)GlcNAc(b1-3)Gal(b1-4)GlcNAc(b1-2)[GlcNAc(b1-3)Gal(b1-4)GlcNAc(b1-3)Gal(b1-4)GlcNAc(b1-3)Gal(b1-4)GlcNAc(b1-6)]Man(a1-6)[GlcNAc(b1-3)Gal(b1-4)GlcNAc(b1-3)Gal(b1-4)GlcNAc(b1-3)Gal(b1-4)GlcNAc(b1-2)Man(a1-3)]Man(b1-4)GlcNAc(b1-4)[Fuc(a1-6)]GlcNAc
Outline: as §1

[9] = molecular target: GlcNAc(b1-3)Gal(b1-4)GlcNAc(b1-3)Gal(b1-4)GlcNAc(b1-3)Gal(b1-4)GlcNAc(b1-3)Gal(b1-4)GlcNAc(b1-2)Man(a1-3)[GlcNAc(b1-3)Gal(b1-4)GlcNAc(b1-3)Gal(b1-4)GlcNAc(b1-3)Gal(b1-4)GlcNAc(b1-3)Gal(b1-4)GlcNAc(b1-2)Man(a1-6)]Man(b1-4)GlcNAc(b1-4)GlcNAc
Outline: as §1

[10] = molecular target: GlcNAc(b1-3)Gal(b1-4)GlcNAc(b1-3)Gal(b1-4)GlcNAc(b1-3)Gal(b1-4)GlcNAc(b1-3)Gal(b1-4)GlcNAc(b1-2)Man(a1-3)[GlcNAc(b1-3)Gal(b1-4)GlcNAc(b1-3)Gal(b1-4)GlcNAc(b1-3)Gal(b1-4)GlcNAc(b1-3)Gal(b1-4)GlcNAc(b1-2)Man(a1-6)]Man(b1-4)GlcNAc(b1-4)[Fuc(a1-6)]GlcNAc
Outline: as §1

[11] = molecular target: GlcNAc(b1-3)Gal(b1-4)GlcNAc(b1-3)Gal(b1-4)GlcNAc(b1-3)Gal(b1-4)GlcNAc(b1-3)Gal(b1-4)GlcNAc(b1-2)[GlcNAc(b1-3)Gal(b1-4)GlcNAc(b1-3)Gal(b1-4)GlcNAc(b1-3)Gal(b1-4)GlcNAc(b1-3)Gal(b1-4)GlcNAc(b1-6)]Man(a1-6)[GlcNAc(b1-3)Gal(b1-4)GlcNAc(b1-3)Gal(b1-4)GlcNAc(b1-3)Gal(b1-4)GlcNAc(b1-3)Gal(b1-4)GlcNAc(b1-2)Man(a1-3)]Man(b1-4)GlcNAc(b1-4)[Fuc(a1-6)]GlcNAc
Outline: as §1

[12] = molecular target: GlcNAc(b1-3)Gal(b1-4)GlcNAc(b1-6)[GlcNAc(b1-3)Gal(b1-3)]GalNAc
Outline: as §1

[13] = molecular target: GlcNAc(b1-3)[GlcNAc(b1-6)]GalNAc
Outline: as §1

[14] = molecular target: GlcNAc(b1-4)GlcNAc(b1-4)GlcNAc(b1-4)GlcNAc(b1-4)GlcNAc(b1-4)GlcNAc
Outline: as §1

[15] = molecular target: GlcNAc(b1-6)Gal(b1-4)GlcNAc
Outline: as §1

[16] = molecular target: Kdn(a2-3)Gal(b1-4)[Fuc(a1-3)]GlcNAc
Outline: as §1

Neu5Ac(a2-3)Gal = molecular target: Neu5Ac(a2-3)Gal
Outline: as §1

[17] = molecular target: Neu5Ac(a2-3)Gal(b1-4)GlcNAc(b1-2)Man
Outline: as §1

[18] = molecular target: Neu5Ac(a2-3)Gal(b1-4)GlcNAc(b1-2)[Neu5Ac(a2-3)Gal(b1-4)GlcNAc(b1-4)]Man(a1-3)[GlcNAc(b1-4)][Neu5Ac(a2-3)Gal(b1-4)GlcNAc(b1-2)[Neu5Ac(a2-3)Gal(b1-4)GlcNAc(b1-6)]Man(a1-6)]Man(b1-4)GlcNAc(b1-4)GlcNAc
Outline: as §1

[19] = molecular target: Neu5Ac(a2-3)Gal(b1-4)[Fuc(a1-3)]GlcNAc(b1-3)Gal(b1-4)[Fuc(a1-3)]GlcNAc(b1-3)Gal(b1-4)[Fuc(a1-3)]GlcNAc
Outline: as §1

[20] = molecular target: Neu5Ac(a2-3)GalNAc(b1-4)GlcNAc
Outline: as §1

[21] = molecular target: Neu5Ac(a2-6)Gal(b1-4)GlcNAc(b1-2)Man(a1-3)[Gal(b1-4)GlcNAc(b1-2)Man(a1-6)]Man(b1-4)GlcNAc(b1-4)GlcNAc
Outline: as §1

[22] = molecular target: Neu5Ac(a2-6)Gal(b1-4)GlcNAc(b1-2)Man(a1-3)[Man(a1-6)]Man(b1-4)GlcNAc(b1-4)GlcNAc
Outline: as §1

B1: PVL (Psathyrella velutina), Q309D1_9AGAR (protein)
chain: MSVVVISQALPVPTRIPGVADLVGFGNGGVYIIRNSLLIQVVKVINNFGYDAGGWRVEKHVRLLADTTGDNQPDVVGFGENGVWISTNNGNNTFVDPPKMVLANFAYAAGGWRVEKHIRFMADLRKTGRADIVGFGDGGIYISRNNGGGQFAPAQLALNNFGYAQGWRLDRHLRFLADVTGDGLLDVVGFGENQVYIARNSGNGTFQPAQAVVNNFCIGAGGWTISAHPRVVADLTGDRKADILGFGVAGVYTSLNNGNGTFGAVNLVLKDFGVNSGWRVEKHVRCVSSLTNKKVGDIIGFGDAGVYVALNNGNGTFGPVKRVIDNFGYNQGWRVDKHPRFVVDLTGDGCADIVGFGENSVWACMNKGDGTFGPIMKLIDDMTVSKGWTLQKTVRYAANLYL
glycan array binding signal (z-score) (GlcNAc(b1-3)Gal(b1-4)Glc): 4.07 | glycan array binding signal (z-score) [1]: 3.27 | glycan array binding signal (z-score) [2]: 4.46 | glycan array binding signal (z-score) [3]: 3.34 | glycan array binding signal (z-score) [4]: 4.03 | glycan array binding signal (z-score) [5]: 4.69 | glycan array binding signal (z-score) [6]: 4.58 | glycan array binding signal (z-score) [7]: 4.34 | glycan array binding signal (z-score) [8]: 5.13 | glycan array binding signal (z-score) [9]: 4.45 | glycan array binding signal (z-score) [10]: 4.27 | glycan array binding signal (z-score) [11]: 5.12 | glycan array binding signal (z-score) [12]: 2.71 | glycan array binding signal (z-score) [13]: 1.1 | glycan array binding signal (z-score) [14]: 0.53 | glycan array binding signal (z-score) [15]: 0.714 | glycan array binding signal (z-score) [16]: -0.363 | glycan array binding signal (z-score) (Neu5Ac(a2-3)Gal): -0.341 | glycan array binding signal (z-score) [17]: -0.35 | glycan array binding signal (z-score) [18]: -0.201 | glycan array binding signal (z-score) [19]: -0.297 | glycan array binding signal (z-score) [20]: -0.351 | glycan array binding signal (z-score) [21]: -0.362 | glycan array binding signal (z-score) [22]: -0.349
